Reference: PubChem BioAssay (Tox21)
“And” between values parts separate entries of the source, which are not always exact repeats. Equal entries are not always repeated. Inconclusive results are not listed. A call without a number means that no potency is given here. Where a structure was tested more than once in an assay, its records may differ in their call. The source made the active and inactive calls. Unless noted, calls follow the shape of the dose curve; as a rule, active = well fitted curve in the direction sought with a large enough effect in the repeat runs; inconclusive = weak or mixed curves; inactive = no such curve, though single readings can be large; an effect the other way counts as inactive or inconclusive.

Tests used:
[1] = target: Thyrotropin receptor (Homo sapiens) (UniProt P16473); experiment: qHTS assay to identify small molecule agonists of the thyroid stimulating hormone receptor (TSHR) signaling pathway (AID 1224843; calls by dose curve; also: nearly all actives have a fitted effect of over 45% in size; also: potency is read from the fitted curve at half-maximal effect)
Outline: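 Cell line HEK293 with TSHR; density 800/well. Exposure 30 min RT. Readout HTRF cAMP (cAMP-d2/anti-cAMP-cryptate), 1 h RT before reading.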

[2] = qHTS assay to identify small molecule agonists of H2AX (AID 1224845; active = well fitted activation curve with a large enough effect in the signal ratio in the repeat runs, not every such curve was filed as active; the % refers to the signal ratio)
Outline: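 Wild-type CHO-K1 cells plated overnight, then exposed 3 hr at 37C to compounds at 15 concentrations (0.76% DMSO). Lysed, then HTRF anti-pH2AX(S139)-cryptate/anti-H2AX-d2 detection after 24 hr at room temperature; emissions 665 and 620 nm.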

[3] = qHTS assay to identify small molecule agonists of the hypoxia (HIF-1) signaling pathway (AID 1224846; active = well fitted activation curve with a large enough effect in the signal ratio in the repeat runs, not every such curve was filed as active; the % refers to the signal ratio)
Outline: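 HRE-bla ME-180 beta-lactamase reporter cells in medium with 0.5% dialyzed FBS, pre-incubated 5 h then exposed to compounds 17 h at 37C, 5% CO2; reporter induction read with CCF4-AM FRET substrate.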

[4] = qHTS assay to identify small molecule agonists of H2AX - cell viability counter screen (AID 1224847; calls by dose curve; also: nearly all actives have a fitted effect of over 30% in size; also: potency is read from the fitted curve at half-maximal effect)
Outline: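 Quantitative HTS viability measurement: CHO-K1 wild-type cells in serum (10% FBS) medium, short 3 hr drug exposure at 37C with 0.76% DMSO, CellTiter-Glo luminescent detection.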

[5] = qHTS RealTime-Glo MT Cell Viability Assay in HepG2 cells - 24 hour (AID 1224867); also: nearly all actives have a fitted effect of over 50% in size
Outline: (§1)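 Cells + NanoLuc/prosubstrate dispensed (600 cells/well) → 5 h at 37 C/5% CO2 → compounds in DMSO transferred → 40 h incubation at 37 C, luminescence read at 0, 8, 16, 24, 32, 40 h.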

[6] = qHTS RealTime-Glo MT Cell Viability Assay in HEK293 cells - 32 hour (AID 1224868); also: nearly all actives have a fitted effect of over 50% in size; also: potency is read from the fitted curve at half-maximal effect
Outline: (§2)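 Tox21 10K qHTS, HEK293, 600 cells/well, RealTime-Glo reagent co-dispensed with cells; 5 h preincubation, compound by pintool, 37 C, luminescence at 0–40 h.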

[7] = A CellTox Green Cytotoxicity Assay to monitor cytotoxicity in HEK293 cells - 0 hour (AID 1224869); also: nearly all actives have a fitted effect of over 50% in size
Outline: (§3)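 HEK293 cells, 600/well, were preincubated 5 hours and then exposed to compounds at 37 C for up to 40 hours. A cell-impermeant cyanine dye staining dead-cell DNA was read by fluorescence at 0, 8, 16, 24, 32 and 40 h time points.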

[8] = qHTS RealTime-Glo MT Cell Viability Assay in HepG2 cells - 40 hour (AID 1224870); also: nearly all actives have a fitted effect of over 50% in size; also: potency is read from the fitted curve at half-maximal effect
Outline: (§4)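 HepG2 cells mixed with RealTime-Glo MT reagents (NanoLuc plus cell-permeant prosubstrate) were seeded at 600 cells/well, incubated 5 h at 37 C/5% CO2, then pinned with compounds in DMSO; nonlytic luminescence tracked viability during 40 h treatment.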

[9] = A CellTox Green Cytotoxicity Assay to monitor cytotoxicity in HEK293 cells - 40 hour (AID 1224871); also: nearly all actives have a fitted effect of over 45% in size; also: potency is read from the fitted curve at half-maximal effect
Outline: as §3

[10] = qHTS RealTime-Glo MT Cell Viability Assay in HEK293 cells - 16 hour (AID 1224872)
Outline: as §2

[11] = qHTS RealTime-Glo MT Cell Viability Assay in HepG2 cells - 8 hour (AID 1224873); also: nearly all actives have a fitted effect of over 55% in size
Outline: as §4

[12] = qHTS RealTime-Glo MT Cell Viability Assay in HEK293 cells - 40 hour (AID 1224874); conditions: RealTime-Glo luminescence; max response: stronger effect = lower value; also: nearly all actives have a fitted effect of over 50% in size
Outline: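 600 cells/well were plated with the nonlytic NanoLuc/prosubstrate reagent, pre-incubated 5 h, then given 23 nL of compound in DMSO. Incubation at 37 C for 40 h, with luminescence from viable-cell-reduced substrate read repeatedly from 0 h.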

[13] = A CellTox Green Cytotoxicity Assay to monitor cytotoxicity in HEK293 cells - 24 hour (AID 1224875); also: nearly all actives have a fitted effect of over 45% in size
Outline: as §3

[14] = qHTS RealTime-Glo MT Cell Viability Assay in HepG2 cells - 32 hour (AID 1224877); also: nearly all actives have a fitted effect of over 55% in size; also: potency is read from the fitted curve at half-maximal effect
Outline: as §1

[15] = A CellTox Green Cytotoxicity Assay to monitor cytotoxicity in HepG2 cells - 40 hour (AID 1224879); also: nearly all actives have a fitted effect of over 40% in size
Outline: (§5)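 HepG2 cells, 600/well, preincubated 5 h with CellTox Green dye, then exposed to Tox21 compounds in DMSO at 37 C for up to 40 h. Dead-cell DNA fluorescence read at the indicated time point.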

[16] = A CellTox Green Cytotoxicity Assay to monitor cytotoxicity in HepG2 cells - 16 hour (AID 1224876); also: nearly all actives have a fitted effect of over 45% in size
Outline: as §5

[17] = A CellTox Green Cytotoxicity Assay to monitor cytotoxicity in HepG2 cells - 24 hour (AID 1224878); also: nearly all actives have a fitted effect of over 45% in size
Outline: as §5

[18] = qHTS assay to identify small molecule agonists of the hypoxia (HIF-1) signaling pathway - cell viability counter screen (AID 1224844; calls by dose curve; also: nearly all actives have a fitted effect of over 50% in size)
Outline: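 HRE-bla ME-180 cells, 2,000/well in 0.5% dialyzed FBS medium, treated 17 h at 37C with compounds. Viability read in the same wells as the bla reporter, by CellTiter-Glo luminescence after 30 min at room temperature.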

[19] = qHTS assay to identify small molecule antagonists of the estrogen related receptor (ERR) signaling pathway from Tox21 library (AID 1224848); also: nearly all actives have a fitted effect of over 50% in size
Outline: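 Screening used an ERR reporter line supplied by NTP, exposed for 18 h at 37 C to library compounds delivered in DMSO. Signal was luciferase luminescence developed with ONE-Glo at room temperature for 30 min.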

[20] = qHTS assay to identify small molecule agonists of the estrogen related receptor (ERR) signaling pathway from Tox21 library (AID 1224849; calls by dose curve; also: nearly all actives have a fitted effect of over 15% in size); conditions: ERR reporter cell line, ONE-Glo luciferase, 18 h; at 92.4 µM (top of the series) unless noted
Outline: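 ERR reporter cells (NTP line) pre-incubated 6 hours at 37 C, then exposed to compounds for 18 hours at 37 C. ONE-Glo luciferase luminescence was read after 30 minutes at room temperature.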

Chain of Thyrotropin receptor (Homo sapiens) (P16473 whole entry, looked up): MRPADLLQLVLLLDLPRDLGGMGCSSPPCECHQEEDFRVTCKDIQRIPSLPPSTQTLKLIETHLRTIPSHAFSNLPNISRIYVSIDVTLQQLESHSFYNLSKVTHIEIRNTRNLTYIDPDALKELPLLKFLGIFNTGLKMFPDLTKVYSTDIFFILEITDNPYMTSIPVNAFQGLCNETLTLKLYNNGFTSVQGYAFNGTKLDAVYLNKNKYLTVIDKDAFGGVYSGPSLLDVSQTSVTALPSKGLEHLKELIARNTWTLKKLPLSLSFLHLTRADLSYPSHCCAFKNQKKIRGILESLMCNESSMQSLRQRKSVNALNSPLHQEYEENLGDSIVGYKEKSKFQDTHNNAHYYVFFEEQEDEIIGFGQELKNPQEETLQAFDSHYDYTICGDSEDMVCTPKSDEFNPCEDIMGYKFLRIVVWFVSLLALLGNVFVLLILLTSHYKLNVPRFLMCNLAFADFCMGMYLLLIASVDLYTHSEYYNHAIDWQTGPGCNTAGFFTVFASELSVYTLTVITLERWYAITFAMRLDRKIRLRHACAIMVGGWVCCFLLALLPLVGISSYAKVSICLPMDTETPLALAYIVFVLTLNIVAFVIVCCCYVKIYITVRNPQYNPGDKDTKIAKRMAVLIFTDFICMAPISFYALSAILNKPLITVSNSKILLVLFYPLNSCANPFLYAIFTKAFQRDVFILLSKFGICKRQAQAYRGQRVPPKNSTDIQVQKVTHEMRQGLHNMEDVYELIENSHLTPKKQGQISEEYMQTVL

SMILES | Potency [1] | outcome [2] | outcome [3] | Potency [4] | Potency [5] | Potency [6] | outcome [7] | Potency [8] | Potency [9] | Potency [10] | outcome [11] | max response [12] | Potency [13] | Potency [14] | Potency [15] | Potency [16] | Potency [17] | Potency [18] | Potency [19] | activity change, positive = activation [20]
C=CCC1(C(C)CC)C(=O)NC(=O)NC1=O (stereo not drawn) | inactive | inactive | inactive | inactive | inactive | inactive | inactive | inactive | inactive | inactive | inactive | 5.74% (inactive) | inactive | inactive | inactive |  |  |  |  | 
O=C(O)C(Cl)Br (stereo not drawn) | inactive | inactive | inactive | inactive | inactive |  | inactive | inactive | inactive | inactive | inactive |  | inactive | inactive | inactive | inactive | inactive |  |  | 
Cc1ccc2cc(C)ccc2c1 |  | inactive | inactive | inactive | inactive | inactive | inactive | inactive | inactive | inactive | inactive | 8.7% (inactive) | inactive |  | inactive |  | inactive | inactive | inactive | 0.0091% (inactive)
CCN1CCCC1CNC(=O)C(O)(c1ccccc1)c1ccccc1 (stereo not drawn) | inactive | inactive | inactive | inactive | inactive | inactive | inactive | inactive | inactive | inactive | inactive | -2.61% (inactive) | inactive |  | inactive | inactive |  |  |  | 
O=S1(=O)OCCO1 | inactive | inactive | inactive | inactive |  | inactive | inactive | inactive | inactive | inactive | inactive | 4.27% (inactive) | inactive |  | inactive | inactive |  |  | inactive | 
O=[N+]([O-])CCO |  | inactive | inactive | inactive | inactive | inactive | inactive | inactive | inactive | inactive | inactive | 3.11% (inactive) | inactive | inactive |  |  |  | inactive | inactive | 1.1% (inactive)
O=C(Cl)C(Cl)(Cl)Cl | inactive | inactive | inactive | inactive | inactive | inactive | inactive | inactive | inactive | inactive | inactive | 1.29% (inactive) | inactive | inactive | inactive | inactive | inactive |  |  | 
CCOc1cc(OP(=S)(OC)OC)nc(CC)n1 | inactive | inactive | inactive | inactive |  | inactive | inactive | inactive | inactive | inactive | inactive | 6.75% (inactive) | inactive | inactive | inactive | inactive | inactive |  |  | 
CCCCCCCC(=O)Cl | inactive | inactive | inactive | inactive |  | inactive | inactive | inactive | inactive | inactive | inactive | 5.36% (inactive) | inactive | inactive | inactive |  | inactive |  |  | 
COc1cc(CCN)cc(OC)c1OC | inactive | inactive | inactive | inactive | inactive | inactive | inactive | inactive | inactive | inactive |  | -4.29% (inactive) | inactive | inactive | inactive | inactive | inactive |  |  | 
C#CC(C)(C)O |  | inactive | inactive | inactive | inactive | inactive | inactive | inactive | inactive | inactive | inactive | 6.71% (inactive) | inactive |  | inactive | inactive | inactive | inactive | inactive | -2.81% (inactive)
O=[N+]([O-])c1cccc(CCl)c1 |  | inactive | inactive | inactive | inactive | inactive | inactive | inactive | inactive | inactive | inactive | 6.77% (inactive) | inactive | inactive | inactive | inactive | inactive | inactive | inactive | -0.166% (inactive)
C[N+]1(C)CCCCC1 | inactive | inactive | inactive | inactive | inactive | inactive | inactive | inactive | inactive | inactive |  | 19.2% (inactive) | inactive | inactive | inactive | inactive |  |  |  | 
CCOC(=O)CC(SP(=S)(OC)OC)C(=O)OCC (stereo not drawn) | inactive | inactive | inactive | inactive | inactive | inactive | inactive | inactive | inactive | inactive | inactive | 11.4% (inactive) | inactive | inactive | inactive |  |  |  |  | 
CC(C)[N+](C)(CCC(C(N)=O)(c1ccccc1)c1ccccc1)C(C)C | inactive | inactive |  | inactive | inactive | inactive | inactive | 19 µM (active) | inactive | inactive | inactive |  | inactive | 21.3 µM (active) | inactive | inactive | inactive |  | inactive | 
ClC1=C(Cl)C2(Cl)C(CBr)CC1(Cl)C2(Cl)Cl (stereo not drawn) | 4.33 µM (active) and 10.6 µM (active) | inactive | inactive | 113 µM (active) and inactive | inactive | 49 µM (active) and inactive | inactive | inactive | 54.9 µM (active) and inactive |  | inactive | -5.43% (inactive) |  | inactive | inactive |  | inactive |  |  | 
CCC(C)C(C)(COC(N)=O)COC(N)=O (stereo not drawn) |  | inactive | inactive | inactive | inactive | inactive | inactive | inactive | inactive | inactive | inactive | 3.68% (inactive) | inactive | inactive | inactive | inactive | inactive | inactive | inactive | 1.95% [at 42.5 µM] (inactive)
